Records with an inconclusive call do not appear. The source made the active and inactive calls. The call rests on the fitted dose curve; in most records, active means well fitted curve in the direction sought with a large enough effect; inconclusive means small, poorly fitted or top-dose-only effect, or another doubt; inactive means no such curve, though single readings can be large or run the other way.
These compounds were tested against Polyunsaturated fatty acid lipoxygenase ALOX15 (Homo sapiens) (UniProt P16050) (assay: Counterscreen qHTS for inhibitors of human arachidonate 12S-lipoxygenase (ALOX12): ALOX15 Assay). Conditions: purified ALOX15 enzyme activity; series mostly up to 233 µM.
Sequence of Polyunsaturated fatty acid lipoxygenase ALOX15 (Homo sapiens) (P16050 whole entry, looked up): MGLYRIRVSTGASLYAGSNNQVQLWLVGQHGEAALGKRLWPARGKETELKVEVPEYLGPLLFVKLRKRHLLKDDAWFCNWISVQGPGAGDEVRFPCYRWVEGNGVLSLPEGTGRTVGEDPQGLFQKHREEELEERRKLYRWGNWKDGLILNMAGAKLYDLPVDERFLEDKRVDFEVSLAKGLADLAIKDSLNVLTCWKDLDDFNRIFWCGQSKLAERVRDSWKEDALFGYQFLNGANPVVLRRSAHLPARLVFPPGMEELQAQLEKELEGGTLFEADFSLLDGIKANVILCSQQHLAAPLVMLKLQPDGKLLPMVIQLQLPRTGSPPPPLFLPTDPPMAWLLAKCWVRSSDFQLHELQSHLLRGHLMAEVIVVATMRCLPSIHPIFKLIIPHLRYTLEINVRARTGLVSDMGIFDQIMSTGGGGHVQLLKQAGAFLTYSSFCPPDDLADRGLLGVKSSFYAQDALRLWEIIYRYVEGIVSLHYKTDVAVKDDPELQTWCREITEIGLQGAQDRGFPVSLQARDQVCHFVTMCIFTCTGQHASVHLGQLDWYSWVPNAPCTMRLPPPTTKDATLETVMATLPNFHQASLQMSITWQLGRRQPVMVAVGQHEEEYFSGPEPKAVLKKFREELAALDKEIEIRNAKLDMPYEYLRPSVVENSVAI
From the text: Assay Provider: Theodore R. Holman Ph.D.
University of California, Santa Cruz, California
Human lipoxygenase 12hLO is a member of the closely related lipoxygenase family of enzymes which catalyze the site-specific oxidation of arachidonic acid to various hormone precursor molecules and as such is a candidate for drug development in a variety of disease areas, such as cancer and inflammation. Inhibition of 12hLO activity was screened by utilizing arachidonic acid as a substrate. The extent of hydroperoxide product formation was measured by a secondary chromogenic reaction in which xylenol orange (XO, Sigma-Aldrich, cat. number 39,818-7) reacts with the ferric ions produced from the reaction between the hydroperoxide and ferrous ions. The Fe (III)-XO complex is characterized with red-shifted absorbance at 560 nm. A purified preparation of human 12hLO was supplied by Dr. Holman laboratory, University of California, Santa Cruz.
An assay against arachidonate 15-lipoxygenase (ALOX15) was developed to assess selective inhibition against ALOX12. Desired compounds would show potent inhibition against ALOX12 and minimal to no inhibition against ALOX15.
SEQUENCE No. (e.g., 1, 2, 3, etc.); PARAMETER (e.g., Cells, Incubation, Reagent, etc.); VALUE; DESCRIPTION
1; Enzyme; 3 uL; 40 nM ALOX15 (15hLO-1) enzyme solution dispensed in 1536-well Greiner black, clear bottom plates.
2; Compound; 23 nL; compounds and controls were added.
3; Incubate; 15 min; room temperature.
4; Substrate; 1 uL; 50 uM arachidonic acid (final concentration).
5; Incubate; 30 min; room temperature.
6; Reagent; 4 uL; Fe-XO solution was added to each well.
8; Incubation; 30 min; room temperature
9; Detector; absorbance; Read 1 at 405 nm absorbance using ViewLux (PerkinElmer) CCD imager.
10; Detector; absorbance; Read 2 at 573 nm absorbance using ViewLux (PerkinElmer) CCD imager.
NOTES (numbers refer to sequence above)
1; 40 nM ALOX15 (final concentration) in buffer solution (25 mM Hepes, 0.01% Triton X-100, pH 7.5) was dispensed in columns 1, 2, 5 - 48. Column 1 is neutral (100% activity). Buffer only was dispensed in columns 3 and 4 as no enzyme negative controls. The plates were covered with metal lids with gas-exchange holes.
2; Compounds were pin transferred via a Kalypsys Pin Tool (Wako USA) in column 5 - 48. Control compound was transferred in column 2, titration of nordihydroguaiaretic acid (NDGA, Sigma-Aldrich, N5023) with top concentration of 10 mM in DMSO then 1:2 dilution in duplicate. Dilution factor of 23 nL into 4 uL final assay volume.
3; Covered assay plates were incubated for 15 min at room temperature.
4; Substrate was added to start the reaction; 50 uM arachidonic acid (Sigma-Aldrich, St. Louis, MO) was dispensed throughout the plate.
6; Chromogenic detection reagent solution (divalent iron/xylenol orange, Fe-XO) was added to each well: 200 uM xylenol orange, 300 uM ferrous ammonium sulfate prepared freshly in 50 mM sulfuric acid.
9, 10; Two absorbance readouts were obtained at 405 nm and at 573 nm using a ViewLux high-throughput CCD plate imager (PerkinElmer). The 573 to 405 (Read 2 / Read 1) absorbance ratio was used to compute reaction progress.

| SMILES | outcome |
| --- | --- |
| CNC(C)c1ccc(Cl)cc1 (stereo not given) | inactive |
| COc1ccc(C(CN)N2CCCC2)cc1 (stereo not given) | inactive |
| c1ccc(CC2CN3CCCC3CN2)cc1 (stereo not given) | inactive |
| CC1CN2CCCCC2CN1 (stereo not given) | inactive |
| COc1ccc(CC(=O)N2Cc3ccccc3CC3(CCCCN3C)C2)cc1 (stereo not given) | inactive |
| FC(F)(F)CN1C2CCC1CN(c1cncc(Br)c1)C2 | inactive |
| O=C1Nc2ccccc2C12CCN(CC1CCCCC1)CC2 | inactive |
| O=C1NC2(Cc3ccccc31)CN(CC1CC1)C2 | inactive |
| CCN1CCCCC12Cc1ccccc1CN(C(=O)Cc1ccc(OC)cc1)C2 (stereo not given) | inactive |
| CCCCC1CN2CCCC2CN1 (stereo not given) | inactive |
| O=C(O)C1=NOC2CN(Cc3cccc(Br)n3)CC12 (stereo not given) | inactive |
| O=C(O)C1=NOC2CN(Cc3ccccc3)CC12 (stereo not given) | inactive |
| O=C1Nc2ccccc2CN(Cc2ccncc2)C12CCNCC2 | inactive |
| c1cnc2nc(C3CCNCC3)[nH]c2c1 | inactive |
| O=C(Cc1ccc(Cl)cc1)N1Cc2ccccc2CC2(CCCN2CC2CCNC2)C1 (stereo not given) | inactive |
| CC(C)C1CN2CCCC2CN1 (stereo not given) | inactive |
| CN(C)c1ccc(CN2CCC3(CC2)C(=O)Nc2ccccc23)cc1 | inactive |
| CCN1CCCCC12Cc1ccccc1CN(C(=O)Cc1ccccc1)C2 (stereo not given) | inactive |
| CNC1CCc2ccccc21 (stereo not given) | inactive |
| O=[S+]1([O-])NC2(CCN(CC3CCOCC3)C2)COc2ccncc21 (stereo not given) | inactive |
